Mtb UGM inh: Mtb UDP-galactopyranose mutase inhibition; P9WIQ1; purified UGM, fluorescence polarization probe displacement; inhibition, % at 10 µM; actives 0.06% (n = 320,000); AID 504406; in the data active = inhibition above about 10%, passing the limit was not always enough
RecA splice inh: blocks M. tuberculosis RecA intein splicing. cell-free RecA intein splicing, fluorescence. inhibition, % (test concentration not listed). actives 0.75% (n = 290,000). AID 2221; in the data active = inhibition above about 30%;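 note: 0% = vehicle wells and 100% = reference inhibitor control wells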
FadD28 FP inh: M. tuberculosis FadD28 bisubstrate binding inhibition; FadD28 bisubstrate probe binding, fluorescence polarization; inhibition, % at 12.5 µM; actives 0.22% (n = 360,000); AID 588549; in the data active = inhibition above about 8.5%, passing the limit was not always enough
BioA inh: inhibitors of Mycobacterium tuberculosis BioA enzyme; purified M. tuberculosis BioA enzyme, plate reader; inhibition, % at 9.99 µM; actives 0.096% (n = 360,000); in the data active = inhibition above about 40%
TcdB inh: inhibitors of Clostridioides difficile toxin B glycohydrolase. P18177. TcdB glycohydrolase enzymatic assay, plate reader. inhibition, % at 9.99 µM. actives 0.24% (n = 350,000); in the data active = inhibition above about 10%
Rv3671c inh: Rv3671c (M. tuberculosis) protease inhibition; inhibition, % at 5.96 µM; actives 0.048% (n = 320,000); P9WHR9; in the data active = inhibition above about 38%;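 note: extracellular domain of Rv3671c used as enzyme; 0% = enzyme with DMSO and 100% = no enzyme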
GFP chromophore: counter-screen GFP chromophore formation inhibition; actives 83% (n = 2,100); EC50, µM; shares compounds with RecA splice inh; AID 434968; cell-free GFP chromophore formation, fluorescence; call rule not given here
* = called active by the depositor. Rows were chosen to be rich in hits. Some 0.9% of all compounds tested hit in one or more screens of this group.

Screening COCCCNC(=O)c1ccccc1Oc1ccccc1 returned Mtb UGM inh -1, RecA splice inh 3, FadD28 FP inh -4, BioA inh -1 and Rv3671c inh -4.
`COc1ccccc1S(=O)(=O)N[C@@H]1CC[C@@H](CCNC(=O)C2CCCC2)O[C@H]1CO` gave BioA inh -1 and TcdB inh 0.
Screening Cc1cc(C)c(S(C)(=O)=O)c(Oc2cccc(C(F)(F)F)c2)n1 returned Mtb UGM inh 0, RecA splice inh 33*, FadD28 FP inh -3, TcdB inh 5, Rv3671c inh -3 and GFP chromophore >38.
`Cc1ccc(Sc2ncnc3onc(C)c23)cc1` gave Mtb UGM inh 6, RecA splice inh 41*, FadD28 FP inh -5, BioA inh -1, Rv3671c inh 5 and GFP chromophore >38.
CC(C)NC(=O)N1CC[C@@H]2[C@@H](CO)N(C)c3ccc(-c4cccc(F)c4)cc3[C@@H]21 was read as BioA inh 27.
For CS(=O)(=O)c1ncc(Cl)c(C(=O)Nc2ccc3ccccc3c2)n1 the results were RecA splice inh 31*, FadD28 FP inh -3, TcdB inh -4 and GFP chromophore 12*.
O=C1Cc2ccccc2C(=O)N1Cc1ccccc1 was read as Mtb UGM inh 4, RecA splice inh 90*, FadD28 FP inh 0, BioA inh -2, Rv3671c inh -52 and GFP chromophore 1.9*.
Screening O=c1[nH]c(/C=C\c2cccs2)nc(O)c1[N+](=O)[O-] returned Mtb UGM inh 0, RecA splice inh 1, FadD28 FP inh 0, BioA inh 1, TcdB inh -1 and Rv3671c inh 3.
Screening O=C1C(Cl)=C(N2CCCCC2)C(=O)N1c1ccccc1 returned Mtb UGM inh 2, RecA splice inh 41*, FadD28 FP inh -4, BioA inh -3, Rv3671c inh -11 and GFP chromophore 8.8*.
CCc1nnc(NC(=O)c2nc(S(=O)(=O)Cc3ccccc3)ncc2Cl)s1 was read as Mtb UGM inh -1, RecA splice inh 66*, FadD28 FP inh -3, BioA inh -1, TcdB inh 0, Rv3671c inh -3 and GFP chromophore 37*.
For C[C@@H]1CN([C@@H](C)CO)C(=O)CCCn2cc(nn2)CO[C@@H]1CN(C)S(=O)(=O)c1ccccc1 the results were BioA inh 0 and TcdB inh 0.
O=C(CCl)N(CCc1ccccc1)CCc1ccccc1 was read as Mtb UGM inh 5, RecA splice inh 74*, FadD28 FP inh -2, BioA inh -3, TcdB inh 0, Rv3671c inh 6 and GFP chromophore 20*.
Screening COc1cccc(NCc2cc(=O)oc3cc(C)c(O)cc23)c1 returned Mtb UGM inh -1, RecA splice inh -1, FadD28 FP inh 0, BioA inh -2, TcdB inh 3 and Rv3671c inh 0.
COC(CN(C(=O)CCl)C(C(=O)NC1CCCCC1)c1ccccc1C)OC (stereo not given) was read as Mtb UGM inh -3, RecA splice inh 25, FadD28 FP inh 0, TcdB inh 2 and Rv3671c inh -1.
Screening O=C(NC(c1ccc(Cl)cc1)c1c(O)ccc2ccccc12)c1ccccc1 (stereo not given) returned Mtb UGM inh -1, FadD28 FP inh 1, BioA inh -2 and Rv3671c inh -58.
`CCCc1nn(C)c2c1C(c1ccncc1)C(C#N)=C(N)O2` (stereo not given) gave Mtb UGM inh -1, RecA splice inh 64*, FadD28 FP inh -2, BioA inh -3, Rv3671c inh 7 and GFP chromophore 30*.
`C[C@@H]1CCCCO[C@H](CN(C)C(=O)CCCN(C)C)[C@H](C)CN([C@H](C)CO)C(=O)c2cc(NC(=O)Nc3cccc4ccccc34)ccc2O1` gave BioA inh 2 and TcdB inh 3.
`O=c1[nH]c(Nc2ccc(F)cc2)cc2ccccc12` gave Mtb UGM inh 0, RecA splice inh 65*, FadD28 FP inh -2, BioA inh 0, TcdB inh 2, Rv3671c inh -130 and GFP chromophore 1.6*.
For Cc1ccc2[nH]c3c(c2c1)CN(C(=O)CN1CC(C)OC(C)C1)CC3 (stereo not given) the results were Mtb UGM inh -2, FadD28 FP inh -5, BioA inh -7 and Rv3671c inh 4.
`Cc1cc2ncc(-c3ccccc3)nc2cc1C` gave Mtb UGM inh 1, RecA splice inh 3, FadD28 FP inh 0, BioA inh 0, TcdB inh 0 and Rv3671c inh -8.
`CN(C)C(=O)C[C@H]1C[C@@H]2c3cc(NC(=O)c4cccnc4)ccc3O[C@@H]2[C@@H](CO)O1` gave BioA inh 19 and TcdB inh 0.
For COc1ccc(CNC(=O)c2nc(S(=O)(=O)Cc3ccccc3)ncc2Cl)cc1 the results were Mtb UGM inh 1, RecA splice inh 82*, FadD28 FP inh -1, BioA inh 1, TcdB inh -2, Rv3671c inh 1 and GFP chromophore 15*.
Screening Cc1nn(Cc2ccccc2)c2c1C(c1cccc(Cl)c1)C(C#N)=C(N)O2 (stereo not given) returned Mtb UGM inh -1, RecA splice inh 73*, FadD28 FP inh 1, BioA inh 0, Rv3671c inh 11 and GFP chromophore 32*.
Oc1ccccc1C=Nc1cccc2ccccc12 was read as Mtb UGM inh 2, RecA splice inh 2, FadD28 FP inh -4, BioA inh -2, TcdB inh 0 and Rv3671c inh -6.
For COc1ccc(S(=O)(=O)N[C@H]2CC[C@H](CC(=O)NCCc3ccncc3)O[C@H]2CO)cc1 the results were BioA inh -6 and TcdB inh -1.
For CC1=C(C)/C(=N/OC(=O)c2cccc([N+](=O)[O-])c2)C=CC1=O the results were Mtb UGM inh 0, RecA splice inh 47*, FadD28 FP inh 0, Rv3671c inh -13 and GFP chromophore >38.
Cc1c(C)n(O)c2ccc3nonc3c12 was read as Mtb UGM inh 5, RecA splice inh 56*, FadD28 FP inh -1, BioA inh 2, TcdB inh -1, Rv3671c inh 3 and GFP chromophore 24*.
Screening CCNC(=O)C[C@H]1CC[C@H]2[C@H](COc3ccc(NC(C)=O)cc3C(=O)N2C)O1 returned BioA inh 0 and TcdB inh 11*.

Bioassay records as filed in PubChem BioAssay.
